The subject of this test is primary human hepatic stellate cells (donor 1). Put plainly: scaled lipid accumulation score (0 = DMSO-like, 1 = nortriptyline-like); higher = stronger HSC inactivation (lipid re-accumulation), active = hit call of the paper. The note with it: 48 h.
Where [1] appears, read: library stock concentration: 10 mM.
Where [2] appears, read: library stock concentration: 80 uM.
[3] abbreviates: library stock concentration: 400 uM.
The mark [4] stands for this setting: library stock concentration: 2 mM.
Setting [5] is: library stock concentration: 3.33 mM.
[6] abbreviates: library stock concentration: 1 mM.

This note sets out measurements from the supplement of paper PMC9135407.

“And” between values parts separate entries of the source, which are not always exact repeats. Identical values can stand only once. Counter-ions that a name gives are not always drawn. The whole screen tested about 5,800 compounds, of which about 620 (11%) showed activity. This is one part of a sample in which actives are shown more often than they occur. Values without a mark were called inactive.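 How the source made its calls: active = score above a cut-off or among the top three wells of a plate; in these data no inactive exceeds 0.85.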 Some results are limits rather than exact numbers.

Take `CCC(NC(C)C)C(O)c1ccc(O)c2[nH]c(=O)ccc12` (stereo unspecified) [Procaterol hydrochloride]: the “scaled lipid accumulation score” value was no more than 0 (library stock concentration: 6.1 mM) and no more than -0.006 under setting [1].

With `CCC(NC(C)C)C(O)c1ccc(O)c2[nH]c(=O)ccc12` (stereo unspecified) [Procaterol hcl], the “scaled lipid accumulation score” value (library stock concentration: 6.9 mM) was no more than -0.006.

`O=C(O)c1cc2ccccc2[nH]1` [Indole-2-carboxylic acid]: the “scaled lipid accumulation score” value under setting [1] is no more than 0.

In the case of `Cc1nc2ccc(-n3ncc(C(=O)c4cc5ccccc5[nH]4)c3N)cc2[nH]1` [listing 1 of 2 here], the “scaled lipid accumulation score” value under setting [1] is 0.907 (active).

As to `Cc1nc2ccc(-n3ncc(C(=O)c4cc5ccccc5[nH]4)c3N)cc2[nH]1` [listing 2 of 2 here], the “scaled lipid accumulation score” value by setting is: under setting [2], 0.004; under setting [3], no more than -0.001; under setting [4], no more than 0.

Consider `CC(C)c1cc(C(C)C)c(CC(=O)NS(=O)(=O)Oc2c(C(C)C)cccc2C(C)C)c(C(C)C)c1` [Avasimibe], for which the “scaled lipid accumulation score” value is, setting by setting: under setting [5], no more than 0; under setting [1], no more than 0.

As to `COc1cccc(NC(=O)/C=C/c2ccc(Cl)cc2)c1` [listing 1 of 2 here], the “scaled lipid accumulation score” value under setting [1] is 0.153.

On to `COc1cc(/C=C/c2ccc(Cl)cc2)cc(OC)c1`, for which the “scaled lipid accumulation score” value under setting [6] is no more than 0.

Take `COc1cccc(NC(=O)/C=C/c2ccc(Cl)cc2)c1` [listing 2 of 2 here]: the “scaled lipid accumulation score” value under setting [1] is 1.2 (active).

Consider `CCCCC/C=C\CCCCCCCCCCCCC(=O)O` [14(Z)-Eicosenoic Acid], for which, under setting [6], the “scaled lipid accumulation score” value was no more than 0.

`CC(O)C(=O)O.CC(O)C(=O)O.CN1CCN(c2ccc3nc(-c4c(N)c5c(F)cccc5[nH]c4=O)[nH]c3c2)CC1` [Dovitinib (TKI-258) Dilactic Acid]: the “scaled lipid accumulation score” value under setting [5] was 1.27 (active).

As to `CN1CCN(c2ccc3nc(-c4c(N)c5c(F)cccc5[nH]c4=O)[nH]c3c2)CC1` [listing 1 of 2 here], the “scaled lipid accumulation score” value is 0.945 (active) under setting [3], 1.11 (active) under setting [4] and 1.08 (active) under setting [1].

For the compound `CN1CCN(c2ccc3nc(-c4c(N)c5c(F)cccc5[nH]c4=O)[nH]c3c2)CC1` [Dovitinib (TKI-258, CHIR-258)], the “scaled lipid accumulation score” value runs as follows: under setting [5], 1.25 (active); under setting [1], 1.13 (active).

For the compound `CN1CCN(C(=O)c2nc3ccc(Cl)cc3[nH]2)CC1`, the “scaled lipid accumulation score” value under setting [1] was 0.076.

For `CN1CCN(c2ccc3nc(-c4c(N)c5c(F)cccc5[nH]c4=O)[nH]c3c2)CC1` [Dovitinib (TKI-258) Dilactic Acid], the “scaled lipid accumulation score” value under setting [1] is 0.445.

Regarding `CCOc1ccc(-c2nc3ccc(-c4nc5ccc(N6CCN(C)CC6)cc5[nH]4)cc3[nH]2)cc1`, under “library stock concentration: 8.9 mM”, the “scaled lipid accumulation score” value is 0.339.

Take `CN1CCN(c2ccc3nc(-c4c(N)c5c(F)cccc5[nH]c4=O)[nH]c3c2)CC1` [listing 2 of 2 here]: the “scaled lipid accumulation score” value under setting [2] was 0.779.

Consider `CC[C@@H]1Cn2c(c3nc(-c4ccccc4)nc-3n(C)c2=O)N1`, for which the “scaled lipid accumulation score” value under setting [1] is 0.008.

As for `c1cnc2cc3c(cc2n1)[C@@H]1CNC[C@H]3C1` [Varenicline tartrate], the “scaled lipid accumulation score” value under setting [1] was no more than 0.

With `NC(=O)[C@@H]1CCCN1C(=O)[C@H](Cc1c[nH]cn1)NC(=O)[C@@H]1CCC(=O)N1`, the “scaled lipid accumulation score” value under setting [1] was no more than 0.

In the case of `CC[C@@H](C(=O)[C@@H](C)[C@@H](O)[C@H](C)CCc1ccc(C)c(O)c1C(=O)O)[C@H]1O[C@](CC)([C@H]2CC[C@](O)(CC)[C@H](C)O2)C[C@@H]1C` [Lasalocid sodium salt], the “scaled lipid accumulation score” value was 0.439.

Regarding `CC[C@@H](C(=O)[C@@H](C)[C@@H](O)[C@H](C)CCc1ccc(C)c(O)c1C(=O)O)[C@H]1O[C@](CC)([C@H]2CC[C@](O)(CC)[C@H](C)O2)C[C@@H]1C` [Lasalocid sodium], the “scaled lipid accumulation score” value under setting [1] is 0.665.

In the case of `COc1ccc(C2CC(c3c(O)cc(C)oc3=O)=NCCS2)c(OC)c1` (stereo unspecified), the “scaled lipid accumulation score” value under setting [1] was 0.164.

`CCCCC[C@](C)(O)/C=C/[C@H]1[C@H](O)CC(=O)[C@@H]1CCCCCCC(=O)O` [15(S)-15-methyl Prostaglandin E1]: the “scaled lipid accumulation score” value under setting [6] was 0.012.

Turning to `Cc1nnc(-c2ccc3occ(-c4ccc([S+](C)[O-])cc4)c3c2)o1` (stereo unspecified), under setting [1], the “scaled lipid accumulation score” value was 0.106.

Consider `NC(=O)Cc1cccc(C(=O)c2ccccc2)c1N` [Nepafenac], for which the “scaled lipid accumulation score” value was no more than 0 under setting [5] and 0.098 under setting [1].

Regarding `O=C(O)C1CSCN1` (stereo unspecified), the “scaled lipid accumulation score” value under setting [1] is no more than 0.

As for `COc1c(OC)c2occc2c2oc(=O)ccc12` [Pimpinellin], the “scaled lipid accumulation score” value under setting [1] is no more than 0.

For `O=C(O)CCC/C=C/C[C@@H]1[C@@H](/C=C/[C@@H](O)COc2cccc(C(F)(F)F)c2)[C@H](O)C[C@@H]1O` [5-trans Fluprostenol], under setting [6], the “scaled lipid accumulation score” value was 0.008.

Consider `c1ccc(CN(CC2=NCCN2)c2ccccc2)cc1` [Antazoline phosphate], for which the “scaled lipid accumulation score” value under setting [1] is 0.143.

Take `CC(C)COCC(CN(Cc1ccccc1)c1ccccc1)N1CCCC1` (stereo unspecified) [Bepridil hydrochloride]: the “scaled lipid accumulation score” value is 0.677. Also, the “scaled lipid accumulation score” value (library stock concentration: 5 mM) is 0.569. The “scaled lipid accumulation score” value under setting [1] is 0.175 and 0.195.

As for `CC(C)COCC(CN(Cc1ccccc1)c1ccccc1)N1CCCC1.Cl` (stereo unspecified), the “scaled lipid accumulation score” value (library stock concentration: 12.4 mM) is 0.96 (active).

Turning to `c1ccc(CN(CC2=NCCN2)c2ccccc2)cc1` [Antazoline hydrochloride], the “scaled lipid accumulation score” value is 0.544. For the same compound, under setting [1], the “scaled lipid accumulation score” value was 0.11.

Consider `c1ccc(CN(CC2=NCCN2)c2ccccc2)cc1` [Antazoline HCl], for which the “scaled lipid accumulation score” value runs as follows: under setting [5], no more than 0; under setting [1], 0.363.
